Data on 40 compounds can be found in the supplement of paper PMC9844399.

Where a name gives a salt, the structure may show the parent alone.
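Wherever MALAT1 nuclear FISH intensity, robust Z-score vs DMSO is given: High-content confocal imaging of branched-DNA amplified FISH in 384-well plates, Hoechst-defined nuclei, score is well value minus plate DMSO median over DMSO robust SD, four wells per compound.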
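Wherever nuclear count per well, robust Z-score vs DMSO is given: Hoechst-stained nuclei counted by automated confocal imaging of four fields per well in 384-well plates, with the robust Z-score based on the per-plate DMSO median and robust SD.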

One assay concerns HeLa. Description: nuclear count per well, robust Z-score vs DMSO; higher = more cells (less toxicity). The note with it: 10 µM; 6 h.
Regarding `CC/C(=C(\c1ccccc1)c1ccc(OCCN(C)C)cc1)c1ccccc1` [Tamoxifen], the “nuclear count per well” value was -0.0627.

On to `C[C@H]1C[C@H]2[C@@H]3CCC4=CC(=O)C=C[C@]4(C)[C@@]3(F)[C@@H](O)C[C@]2(C)[C@@]1(O)C(=O)CO` [Betamethasone], for which the “nuclear count per well” value was -0.431.

Turning to `C[C@H]1[C@H](NC(=O)/C(=N\OC(C)(C)C(=O)O)c2csc(N)n2)C(=O)N1S(=O)(=O)O` [Aztreonam], the “nuclear count per well” value is 0.104.

Consider `CC=CC1=C(C(=O)O)N2C(=O)[C@@H](NC(=O)[C@H](N)c3ccc(O)cc3)[C@H]2SC1` [Cefprozil], for which the “nuclear count per well” value was 1.85.

Consider `Cc1ccc(O)c([C@H](CCN(C(C)C)C(C)C)c2ccccc2)c1` [Tolterodine L-tartrate], for which the “nuclear count per well” value was -0.249.

Turning to `COc1cc(C(=O)NS(=O)(=O)c2ccccc2C)ccc1Cc1cn(C)c2ccc(NC(=O)OC3CCCC3)cc12` [Zafirlukast], the “nuclear count per well” value is 0.673.

Turning to `COc1cc2c3cc1Oc1c(OC)c(OC)cc4c1[C@@H](Cc1ccc(OC(=O)c5ccc([N+](=O)[O-])cc5)c(c1)Oc1ccc(cc1)C[C@@H]3N(C)CC2)N(C)CC4`, the “nuclear count per well” value was 1.12.

As for `C#CCCCCCCCCCCCCCCCC(=O)O` [17-Octadecynoic acid], the “nuclear count per well” value is -0.139.

Consider `O=C1C(O)=C([C@H]2CC[C@H](c3ccc(Cl)cc3)CC2)C(=O)c2ccccc21` [Atovaquone], for which the “nuclear count per well” value amounted to 1.13.

Another assay has as its system HeLa. Description: MALAT1 nuclear FISH intensity, robust Z-score vs DMSO; higher = more nuclear MALAT1 lncRNA, active = -3 or less. The note with it: 10 µM; 6 h.
As for `CCCCCC(O)C=CC1C(O)CC(O)C1CC=CCCCC(=O)O` (stereo not drawn) [8-epi-Prostaglandin F2a], the “MALAT1 nuclear FISH intensity” value was -0.0974 (inactive).

As for `CN(C)C(=N)NC(=N)N`, the “MALAT1 nuclear FISH intensity” value is 0.0968 (inactive).

With `Cc1ccc(Nc2nccc(N(C)c3ccc4c(C)n(C)nc4c3)n2)cc1S(N)(=O)=O`, the “MALAT1 nuclear FISH intensity” value was 0.577 (inactive).

Take `COc1ccc2c(c1)c(CC(=O)N1CCOCC1)c(C)n2C(=O)c1ccc(Cl)cc1`: the “MALAT1 nuclear FISH intensity” value was -0.212 (inactive).

For `CCCCC[C@H](O)/C=C/[C@H]1C=CC(=O)[C@@H]1CCCCCCC(=O)O` [Prostaglandin A1], the “MALAT1 nuclear FISH intensity” value is -0.502 (inactive).

With `CC[C@@]1(O)C(=O)OCc2c1cc1n(c2=O)Cc2cc3cc(O)ccc3nc2-1` [10-hydroxycamptothecin], the “MALAT1 nuclear FISH intensity” value was -3.09 (active).

For `CC1(C)S[C@@H]2[C@H](NC(=O)[C@H](N)c3ccc(O)cc3)C(=O)N2[C@H]1C(=O)O` [Amoxicillin], the “MALAT1 nuclear FISH intensity” value is -1.27 (inactive).

As to `NC(=O)c1cnccn1` [Pyrazinamide], the “MALAT1 nuclear FISH intensity” value is -1.58 (inactive).

As for `C=C(C)[C@@H]1CC[C@]2(C(=O)O)CC[C@]3(C)[C@H](CC[C@@H]4[C@@]5(C)CC[C@H](O)C(C)(C)[C@@H]5CC[C@]43C)[C@@H]12` [Betulinic acid], the “MALAT1 nuclear FISH intensity” value is -0.261 (inactive).

In the case of `CC[C@H]1OC(=O)[C@H](C)[C@@H](O[C@H]2C[C@@](C)(OC)[C@@H](O)[C@H](C)O2)[C@H](C)[C@@H](O[C@@H]2O[C@H](C)C[C@H](N(C)C)[C@H]2O)[C@](C)(O)C[C@@H](C)C(=O)[C@H](C)[C@@H](O)[C@]1(C)O` [Erythromycin], the “MALAT1 nuclear FISH intensity” value is 0.88 (inactive).

Take `COc1cc2ncnc(Nc3ccc(F)c(Cl)c3)c2cc1OCCCN1CCOCC1` [Gefitinib]: the “MALAT1 nuclear FISH intensity” value was -0.291 (inactive).

With `CO[C@H]1C[C@@H]2CC[C@@H](C)[C@@](O)(O2)C(=O)C(=O)N2CCCC[C@H]2C(=O)O[C@H]([C@H](C)C[C@@H]2CC[C@@H](O)[C@H](OC)C2)CC(=O)[C@H](C)/C=C(\C)[C@@H](O)[C@@H](OC)C(=O)[C@H](C)C[C@H](C)/C=C/C=C/C=C/1C` [Rapamycin], the “MALAT1 nuclear FISH intensity” value was 1.16 (inactive).

`CCOC(=O)C1=C[C@@H](OC(CC)CC)[C@H](NC(C)=O)[C@@H](N)C1` [Oseltamivir Phosphate]: the “MALAT1 nuclear FISH intensity” value is -0.873 (inactive).

Turning to `CO[C@H]1C[C@@H]2CC[C@@H](C)[C@@](O)(O2)C(=O)C(=O)N2CCCC[C@H]2C(=O)O[C@H]([C@H](C)C[C@@H]2CC[C@@H](OC(=O)C(C)(CO)CO)[C@H](OC)C2)CC(=O)[C@H](C)/C=C(\C)[C@@H](O)[C@@H](OC)C(=O)[C@H](C)C[C@H](C)/C=C/C=C/C=C/1C` [Temsirolimus], the “MALAT1 nuclear FISH intensity” value is 1.29 (inactive).

`Cc1cn[nH]c1` [Fomepizole]: the “MALAT1 nuclear FISH intensity” value was 0.179 (inactive).

In the case of `OC[C@@H](O)[C@@H](O)[C@H](O)[C@H](O)CO` [Mannitol], the “MALAT1 nuclear FISH intensity” value was 0.661 (inactive).

As to `Clc1ccc2nsnc2c1NC1=NCCN1`, the “MALAT1 nuclear FISH intensity” value was -0.0216 (inactive).

Turning to `CCCCCCCCCCCCCCC[C@@H](O)[C@@H](N)CO` [Dihydrosphingosine], the “MALAT1 nuclear FISH intensity” value was 0.974 (inactive).

For the compound `CN(C)CC[C@@H](c1ccc(Cl)cc1)c1ccccn1` [Dexchlorpheniramine Maleate], the “MALAT1 nuclear FISH intensity” value was -0.666 (inactive).

`O=c1oc2ccccc2c(O)c1Cc1c(O)c2ccccc2oc1=O` [Dicumarol]: the “MALAT1 nuclear FISH intensity” value was -1.34 (inactive).

Take `CCN(CC)C(=S)SSC(=S)N(CC)CC` [Disulfiram]: the “MALAT1 nuclear FISH intensity” value is -0.567 (inactive).

Take `CCCCC[C@H](O)/C=C/[C@@H]1[C@@H](CC(=O)CCCCC(=O)O)[C@@H](O)C[C@H]1O` [6-Keto-prostaglandin F1a]: the “MALAT1 nuclear FISH intensity” value is 0.823 (inactive).

For the compound `Cc1ccc(N(CC2=NCCN2)c2cccc(O)c2)cc1` [Phentolamine mesylate], the “MALAT1 nuclear FISH intensity” value is -0.844 (inactive).

On to `CC(C)=CCC/C(C)=C/CC/C(C)=C/CSCC(=O)O` [Farnesylthioacetic acid], for which the “MALAT1 nuclear FISH intensity” value was 0.27 (inactive).

For `Cc1ccc(S(=O)(=O)NC(=O)NN2CCCCCC2)cc1` [Tolazamide], the “MALAT1 nuclear FISH intensity” value was -0.0859 (inactive).

As for `CCCCC[C@H](O)/C=C/C1=C(CCCCCCC(=O)O)C(=O)CC1` [Prostaglandin B1], the “MALAT1 nuclear FISH intensity” value is -0.084 (inactive).

Turning to `N=C(N)c1ccc(OCCCCCOc2ccc(C(=N)N)cc2)cc1` [Pentamidine Isethionate], the “MALAT1 nuclear FISH intensity” value was -0.144 (inactive).

In the case of `O=C(O)C[C@H](O)C[C@H](O)/C=C/c1c(C2CC2)nc2ccccc2c1-c1ccc(F)cc1` [Pitavastatin Calcium], the “MALAT1 nuclear FISH intensity” value is 1.41 (inactive).

On to `CN1CCC[C@@H]1CCO[C@](C)(c1ccccc1)c1ccc(Cl)cc1` [Clemastine fumarate], for which the “MALAT1 nuclear FISH intensity” value was 1.04 (inactive).

In the case of `Oc1ccc(C2CNCCc3c2cc(O)c(O)c3Cl)cc1` (centres undefined) [Fenoldopam Mesylate], the “MALAT1 nuclear FISH intensity” value was -1.62 (inactive).

`Cc1c(C(=O)Nc2ccc(N3C[C@@H](C)O[C@@H](C)C3)nc2)cccc1-c1ccc(OC(F)(F)F)cc1`: the “MALAT1 nuclear FISH intensity” value was 0.333 (inactive).

As for `CC/C(=C(\c1ccccc1)c1ccc(OCCN(C)C)cc1)c1ccccc1` [Tamoxifen], the “MALAT1 nuclear FISH intensity” value is 0.0111 (inactive).

`C[C@H]1C[C@H]2[C@@H]3CCC4=CC(=O)C=C[C@]4(C)[C@@]3(F)[C@@H](O)C[C@]2(C)[C@@]1(O)C(=O)CO` [Betamethasone]: the “MALAT1 nuclear FISH intensity” value is 2.13 (inactive).

Consider `C[C@H]1[C@H](NC(=O)/C(=N\OC(C)(C)C(=O)O)c2csc(N)n2)C(=O)N1S(=O)(=O)O` [Aztreonam], for which the “MALAT1 nuclear FISH intensity” value was 0.0374 (inactive).

Regarding `CC=CC1=C(C(=O)O)N2C(=O)[C@@H](NC(=O)[C@H](N)c3ccc(O)cc3)[C@H]2SC1` [Cefprozil], the “MALAT1 nuclear FISH intensity” value is -1.07 (inactive).

As to `Cc1ccc(O)c([C@H](CCN(C(C)C)C(C)C)c2ccccc2)c1` [Tolterodine L-tartrate], the “MALAT1 nuclear FISH intensity” value was -0.93 (inactive).

For `COc1cc(C(=O)NS(=O)(=O)c2ccccc2C)ccc1Cc1cn(C)c2ccc(NC(=O)OC3CCCC3)cc12` [Zafirlukast], the “MALAT1 nuclear FISH intensity” value was 0.491 (inactive).

Consider `COc1cc2c3cc1Oc1c(OC)c(OC)cc4c1[C@@H](Cc1ccc(OC(=O)c5ccc([N+](=O)[O-])cc5)c(c1)Oc1ccc(cc1)C[C@@H]3N(C)CC2)N(C)CC4`, for which the “MALAT1 nuclear FISH intensity” value is 1.07 (inactive).

As to `C#CCCCCCCCCCCCCCCCC(=O)O` [17-Octadecynoic acid], the “MALAT1 nuclear FISH intensity” value was -0.883 (inactive).

On to `O=C1C(O)=C([C@H]2CC[C@H](c3ccc(Cl)cc3)CC2)C(=O)c2ccccc21` [Atovaquone], for which the “MALAT1 nuclear FISH intensity” value is 1.11 (inactive).
